Screens from PubChem.
BoNT-A LC inh2 – BoNT/A light chain protease inhibitors, primary screen, biochemical, flow cytometry, MLPCN library | Botulinum neurotoxin type A light chain protease (Clostridium botulinum A str. ATCC 3502) | AID 588499, 2011 | multiplex microsphere protease substrate cleavage | hit rate 0.17% among 360,000 | inhibition, % at 10 µM
Bead autofluor – compound fluorescence in toxin protease inhibitor counterscreen; compound autofluorescence counterscreen, microsphere flow cytometry; hits give high values; fluorescence intensity (test concentration not listed); hit rate 3.1% among 360,000; AID 624483; in the data active = fluorescence intensity above about 16000; inconclusive = no clear call, values can overlap the other calls
BoNT F protease – BoNT/F light chain protease inhibitors, primary screen, biochemical, flow cytometry, MLPCN library | hit rate 0.22% among 360,000 | inhibition, % at 10 µM | Multiplex microsphere protease cleavage assay; in the data active = inhibition above about 35%, passing the limit was not always enough; inconclusive = no clear call, values can overlap the other calls
Vc quorum ag – inducers of Vibrio cholerae quorum light production without autoinducers, primary screen, BH1578 luxS cqsA deficient, single point; V. cholerae BH1578 lux reporter, luminescence, 6 h; activation, % at 18.7 µM; hit rate 0.16% among 350,000; AID 588436, 2011; in the data active = activation mostly above about 9.7%, no sharp cut-off; inconclusive = no clear call, values can overlap the other calls; inactive = mostly below about 3.7%
MazF activator – activators of E. coli MazEF toxin-antitoxin RNase, primary screen, biochemical, fluorescence, uHTS; Endoribonuclease toxin MazF (Escherichia coli (strain K12)), P0AE70; FAM/BHQ RNA-DNA oligo cleavage fluorescence, 5 h; activation, % at 20 µM; hit rate 0.32% among 350,000; AID 504720, 2011; in the data active = activation above about 50%
Anthrax LF inh2 – Bacillus anthracis LF protease inhibitors, primary screen, biochemical, multiplex microsphere, MLPCN library | Lethal factor (Bacillus anthracis), P15917 | multiplex microsphere protease cleavage assay | inhibition, % at 10 µM | hit rate 0.12% among 360,000 | AID 588501, 2011
Of the large screens only hits and unclear results are named; the others gave an inactive call. Only some compounds are listed: those with a hit (about 3.9% of all), similar ones and a draw of the others. Cut-off read from the data, not from the text of the source, unless noted: active = inhibition above about 30%; inconclusive = no clear call, values can overlap the other calls; inactive = below that.

Cc1ccc(C)c(NC(=O)CCC(=O)N/N=C/c2ccc[nH]2)c1	Bead autofluor 21086
Cn1c(=O)c2c(nc(Br)n2CC(=O)C23CC4CC(CC(C4)C2)C3)n(C)c1=O	Bead autofluor 16360
O=C(CCNC(=O)c1ccc(Br)o1)NCc1ccccn1	Bead autofluor 24852
Cc1ccccc1-n1c(O)c(C=Nc2ccc3c(c2)OCO3)c(=O)[nH]c1=O	BoNT-A LC inh2 inconclusive, Bead autofluor 22656
COc1ccc(NC(=O)Nc2ccc(N(C)C)cc2)cc1	Bead autofluor 18854
Cc1ccc(C)c(S(=O)(=O)Nc2cc3c4c(c2)CC(=O)N4CCC3)c1	Bead autofluor inconclusive
COc1cccc(-c2cc(C(=O)Nc3c(C)nn(Cc4ccccc4C)c3C)no2)c1	Bead autofluor 19715
COc1ccc(C=NCC2COc3ccccc3O2)cc1OC (centres undefined)	none
CCOc1ccc(-c2cc(C(=O)N3CCN(c4ccccn4)CC3)c3ccccc3n2)cc1	Bead autofluor 22531
C/C(=N\Nc1nc(N)cc(Cl)n1)c1cccc([N+](=O)[O-])c1	Bead autofluor 22572
O=C1NC[C@@H](CCCCN2CCN(CC3CCCCC3)C(=O)C2=O)N(CCC2CCCCC2)C1=O	none (no result: Vc quorum ag, MazF activator)
CCOc1ccc(NC(=O)CN2CCN(CC(=O)Nc3cccc(F)c3)CC2)cc1	none
COc1ccc(-c2ccc(SCC(=O)Nc3cc(C)on3)nn2)cc1OC	Bead autofluor 25486
Cc1cc(NCCC(C)C)n2nc(C)c(-c3ccccc3)c2n1	Bead autofluor 24144
CC1Cc2ccccc2N1CC(=O)NCc1ccc2c(c1)OCO2 (centres undefined)	none
CCC1CCCCN1C(=O)c1cc(-c2ccc(Cl)c(Cl)c2)on1 (centres undefined)	BoNT-A LC inh2 inconclusive, Bead autofluor 25388
COC(=O)c1sc(-c2cccs2)cc1NC(=O)/C=C/C(=O)O	none
O=C(NCc1cccc(Cl)c1)C1CCC(=O)N(CCCN2CCCC2=O)C1 (centres undefined)	none (no result: Vc quorum ag)
COc1cccc(-n2c(CCn3nc(C)c([N+](=O)[O-])c3C)n[nH]c2=S)c1	none
COn1c(SC(C)C)nc2ccccc2c1=O	none
CCOC(=O)c1c(C)c(C(=O)NCCN2CCOCC2)c(C)n1CC	Bead autofluor 17127
CCOC(=O)N1CCC(NC(=O)c2cc(C)c3c(C)nn(-c4ccccc4)c3n2)CC1	Bead autofluor 19067
CC(C)NC(=O)CN1C(=O)C(=O)c2ccccc21	BoNT-A LC inh2 inconclusive, Bead autofluor 22994
CCN(c1cccc(C)c1)S(=O)(=O)c1ccc2[nH]c(=O)c(=O)[nH]c2c1	Bead autofluor 21312
N/C(=N\OC(=O)COc1ccc(Br)cc1)c1ccncc1	none
Cc1nnc(N/N=C/C(C)c2ccccc2)[nH]c1=O (centres undefined)	none (no result: BoNT-A LC inh2, Bead autofluor, BoNT F protease, Anthrax LF inh2)
O=C(NCCOc1ccc(Cl)cc1)c1cccc(S(=O)(=O)N2CCCC2)c1	none
Cc1c(C(=O)NCc2cccnc2)oc2c1C(=O)CC(C)(C)C2	Bead autofluor 21305
CC(C)(C)n1nnnc1C(c1cc2cc3c(cc2[nH]c1=O)OCO3)N1CCN(c2ccccc2)CC1 (centres undefined)	none
Cc1cc(C)cc(OCC(=O)Nc2nonc2NC(=O)COc2cc(C)cc(C)c2)c1	BoNT-A LC inh2 inconclusive, Bead autofluor 18944
COc1ccc(/C=C2/SC(=O)N(NS(=O)(=O)c3ccccc3)C2=S)cc1OC	Bead autofluor 21520
O=C(Nc1ccc2c(c1)OCO2)C1CC(c2ccc(F)cc2)=NO1 (centres undefined)	none
CCOC(=O)c1c(C)c(C(=O)NCc2cccs2)c(C)n1CC	Bead autofluor 20405
Oc1ccc(/C=C/c2nc(-c3ccccc3O)n(-c3ccccc3)n2)cc1	Bead autofluor 24194
N=c1c(S(=O)(=O)c2ccc(Cl)cc2)cc2c(=O)n3ccccc3nc2n1CCN1CCOCC1	Bead autofluor 21495
CCCCNC(=O)CN1CCC2(O)CCCCC2C1c1ccccc1OC (centres undefined)	none
O=c1c2ccccc2nc(N2CCCC2)n1-c1ccc(Cl)cc1	Bead autofluor 22940
COc1ccccc1NC(=O)c1ccc(-n2cccn2)nc1	Bead autofluor 22967
CS(=O)(=O)N1CCN(c2ccc(NC(=O)c3ccc(-c4ccc(Cl)cc4)o3)cc2)CC1	Bead autofluor 17675
O=C(Nc1ccc2c3c(cccc13)CC2)c1ccco1	none
Cc1ccc(C)c(NC(=O)C2(C)CCCN2C(=O)C(C)C)c1 (centres undefined)	none (no result: MazF activator)
N=c1c2c(ncn1CCCO)Oc1cc(O)ccc1C2c1ccccc1 (centres undefined)	MazF activator 64.5
NC(=O)CCC(C(=O)O)N1C(=O)C2C3CCC(C3)C2C1=O (centres undefined)	none
C=CCn1c(=N)c(S(=O)(=O)c2ccc(C)c(C)c2)cc2c(=O)n3ccccc3nc21	MazF activator 183
Cc1ccc(CNC(=O)c2ccc(S(=O)(=O)N3CCCCC3)cc2)cc1	none
C=CCn1c(=O)/c(=C/c2cc(OC)c(OC)c(OC)c2)s/c1=C(/C#N)c1nc2ccccc2n1C	BoNT-A LC inh2 112, BoNT F protease 58, MazF activator active, Anthrax LF inh2 61 (no result: Vc quorum ag)
CC(C)CCNC(=O)c1ccc(CS(=O)(=O)Cc2ccccc2F)o1	none
O=C(Nc1cccc2c1CCCC2)c1ccco1	Bead autofluor 20290
O=C1N=C(N2CCOCC2)S/C1=C\c1cccs1	none
CCCCNc1c2c3c(cccc3n(C)c1=O)C(=O)c1ccccc1-2	BoNT-A LC inh2 74, BoNT F protease 50, Anthrax LF inh2 56
Fc1ccc(-c2nnc3ccccn23)cc1	none
Cc1[nH]c2ccccc2c1/C=N/Nc1ccc([N+](=O)[O-])cc1	none
Cc1ccc([C@H]2N[C@]3(CCCN(Cc4ccc(Cl)cc4)C3=O)[C@H]3C(=O)N(C)C(=O)[C@@H]23)cc1	none
O=C(N/N=C/c1c[nH]c2ccccc12)c1ccccc1Cl	BoNT F protease inconclusive
Cc1cc(C)c2c(=O)[nH]c(SCC(=O)N3CCOCC3)nc2n1	none
O=C(CN1C(=O)c2cccnc2Oc2ccc(Cl)cc21)NCCC1=CCCCC1	none
O=C(c1cccs1)N1CCN(S(=O)(=O)c2ccccc2)CC1	Bead autofluor 16321
Cc1[nH]c2ccccc2c(=O)c1CN1CCCCCC1	none
COc1cc(/C=C2/C(=N)N3OC(C)=CC3=NC2=O)ccc1OCCOc1ccc(C)cc1	MazF activator 90.6
Cc1ccc(C(=O)OCC(=O)NC2CCCc3ccccc32)o1 (centres undefined)	none
